FBW7 activator – human FBW7 E3 ligase activation, primary screen; Q969H0; AlphaScreen FBW7–phospho-cyclin E peptide binding, activator screen; normalized activity (activation), % at 26.1 µM; 0.13% of 650,000 active; in the data active = normalized activity above about 1.9%;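 also: purified mutant Fbw7 with reduced substrate affinity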
MITF inh – human MITF inhibition, primary screen | O75030 | AlphaScreen MITF homodimerization, bead proximity signal | inhibition, % at 2.6 µM | 0.91% of 650,000 active; in the data active = inhibition above about 50%;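 also: 0% = vehicle wells with protein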
GPR151 activ – activates the human receptor GPR151; PathHunter beta-arrestin GPR151 cells, luminescence; activation, % at 11.2 µM; 1% of 650,000 active; AID 1508602; in the data active = activation above about 4.9%;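 also: 0% = median of compound wells and 100% = cells with positive control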
Target sequence (Q8TDV0 whole entry, looked up): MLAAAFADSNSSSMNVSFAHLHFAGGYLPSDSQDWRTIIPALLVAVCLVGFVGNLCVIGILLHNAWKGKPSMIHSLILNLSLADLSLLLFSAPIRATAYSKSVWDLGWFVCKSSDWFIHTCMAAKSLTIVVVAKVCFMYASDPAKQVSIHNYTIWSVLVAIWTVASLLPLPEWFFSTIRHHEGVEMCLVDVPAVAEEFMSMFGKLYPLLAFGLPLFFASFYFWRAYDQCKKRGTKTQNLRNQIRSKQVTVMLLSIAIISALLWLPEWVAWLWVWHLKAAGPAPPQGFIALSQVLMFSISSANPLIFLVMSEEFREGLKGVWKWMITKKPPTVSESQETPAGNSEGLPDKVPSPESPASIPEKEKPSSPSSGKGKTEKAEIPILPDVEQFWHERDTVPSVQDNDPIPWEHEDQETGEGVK
TEAD-YAP inh – TEAD-YAP interaction inhibition; inhibition, % at 9.12 µM; HEK-TIYL cells, TEAD-Gal4/YAP UAS-luciferase luminescence; 1.4% of 640,000 active; AID 1259422; in the data active = inhibition above about 32%;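 also: 0% = median of test compound wells and 100% = reference inhibitor wells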
* = called active by the depositor. Sampled rows, rich in hits. Any-hit rate of the full collection: about 3.4%.

What do the screens show for `CCOC(=O)c1sc2nc(C)nc(Nc3ccc(C)c(Cl)c3)c2c1C`?
FBW7 activator: 0; MITF inh: -5; GPR151 activ: -1; TEAD-YAP inh: -14

How did Cn1c2ccccc2n2c(=O)n(Cc3cscn3)nc12 do in these assays?
FBW7 activator: 0; MITF inh: -1; GPR151 activ: 1; TEAD-YAP inh: 3

What do the screens show for `O=C(COC(=O)c1cc(O)c(O)c(O)c1)NC1CCCc2ccccc21` (configuration not stated)?
FBW7 activator: 0; MITF inh: 32; GPR151 activ: -1; TEAD-YAP inh: 8

What do the screens show for `FC(F)(F)c1ccc(Cn2cnc3c(NCCOc4ccccc4)nc(-c4ccc(N5CCOCC5)nc4)nc32)cc1`?
FBW7 activator: 2.0*; MITF inh: 20; GPR151 activ: 0; TEAD-YAP inh: 8

How did O=C(CCC(=O)Nc1cc(C(F)(F)F)ccc1Cl)N/N=C\c1ccc(O)cc1O do in these assays?
FBW7 activator: 0; MITF inh: 10; GPR151 activ: 2; TEAD-YAP inh: 44*

What do the screens show for `CCCCN1/C(=C/c2ccc3ccccc3[n+]2CC)Sc2ccccc21`?
FBW7 activator: -1; MITF inh: 5; GPR151 activ: 4; TEAD-YAP inh: 92*

What do the screens show for `COC(=O)c1cc(Nc2cc(OC)cc(OC)c2)c2cc(C)ccc2n1`?
FBW7 activator: 0; MITF inh: 1; GPR151 activ: 1; TEAD-YAP inh: 41*

What do the screens show for `O=C(NCCc1ccccc1)C1(S(=O)(=O)c2ccc(Cl)cc2)CC1`?
FBW7 activator: 2.0*; MITF inh: -24; GPR151 activ: 0; TEAD-YAP inh: 3

What do the screens show for `C/C(=N\NC(=O)c1cc(C)nc2ccccc12)c1ccco1`?
FBW7 activator: 0; MITF inh: 10; GPR151 activ: 0; TEAD-YAP inh: 45*

Results for Cc1nc2ccccn2c1-c1csc(Nc2ccc(N)cc2)n1 ?
FBW7 activator: 0; MITF inh: 6; GPR151 activ: 0; TEAD-YAP inh: 54*

What do the screens show for `Cc1cc(C)c2cc(C)c3nn(CCN(C)C)c(=O)n3c2c1`?
FBW7 activator: 1; MITF inh: 20; GPR151 activ: 0; TEAD-YAP inh: 41*

How did O=C(COC(=O)/C=C/c1ccco1)NC1CCCCC1 do in these assays?
FBW7 activator: 0; MITF inh: 8; GPR151 activ: 4; TEAD-YAP inh: 7

How did CCOC(=O)c1sc2ncnc(Nc3cccc(C)c3)c2c1C do in these assays?
FBW7 activator: 0; MITF inh: 8; GPR151 activ: -1; TEAD-YAP inh: 1

Results for Nn1c(C(F)(F)F)nc2ccc(Cl)cc2c1=O ?
FBW7 activator: 0; MITF inh: 2; GPR151 activ: 0; TEAD-YAP inh: 3

Results for CS(=O)(=O)N(CC(=O)NCCC1=CCCCC1)c1ccc(F)c(Cl)c1 ?
FBW7 activator: 0; MITF inh: -19; GPR151 activ: -2; TEAD-YAP inh: 1

Results for COc1cccc(CNC(=O)Nc2nc3ccc(-c4cn[nH]c4)cc3s2)c1 ?
FBW7 activator: 0; MITF inh: 4; GPR151 activ: 0; TEAD-YAP inh: 96*

Results for c1cc(CCNc2nccn3c(-c4ccsc4)cnc23)ccn1 ?
FBW7 activator: 0; MITF inh: -9; GPR151 activ: -1; TEAD-YAP inh: 39*

What do the screens show for `Oc1ccc(CCNc2nc(N3CCN(c4ccccn4)CC3)nc3c2ncn3-c2ccsc2)cc1`?
FBW7 activator: 0; MITF inh: 11; GPR151 activ: 3; TEAD-YAP inh: 53*

What do the screens show for `Cc1ccc2c(c1)NC(=O)c1cc(NC(=O)c3ccccc3Br)ccc1O2`?
FBW7 activator: 0; MITF inh: 12; GPR151 activ: 1; TEAD-YAP inh: 44*

Results for COc1ccc(S(=O)(=O)Nc2ccc(C)cn2)cc1 ?
FBW7 activator: 2.5*; MITF inh: 11; GPR151 activ: -2; TEAD-YAP inh: -9

What do the screens show for `COc1ccc(C2Nc3ccccc3S(=O)(=O)N2Cc2ccccc2)cc1[N+](=O)[O-]` (configuration not stated)?
FBW7 activator: 0; MITF inh: -7; GPR151 activ: 0; TEAD-YAP inh: -3

Compound activity as filed in PubChem BioAssay.
